According to PubChem BioAssay (NCI):
About 79,000 compounds went through this panel and 15% of them were active in at least one assay; those are over-represented in the sample as a whole. Unmarked numbers belong to inactive results. Calls of active or inactive are those of the source. Rule as the data show it: active = growth inhibition above about 70%; inactive = the rest.

Experiment: NCI Yeast Anticancer Drug Screen. Data for the wt1 strain (AID 149);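 also: 0% = growth of vehicle-treated wt1 cultures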
Settings: S. cerevisiae wt1 strain (SPY 50644) growth inhibition, active compounds read high
Experimental: Growth inhibition of yeast strains with defined genetic alterations is measured as a screen for potential anti-cancer activity. Selected strains with alterations in DNA damage repair or cell cycle control were exposed to compounds and growth inhibition was measured relative to vehicle treated controls. The strain used in this assay is wt1

`CCCc1[nH]nc(C(N)=O)c1N=NN(C)C` showed a growth inhibition (at 1.2 µM) of -6%, a growth inhibition (at 3.7 µM) of -4% and a growth inhibition (at 11.0 µM) of -7%. The growth inhibition (at 33.0 µM) was -4% and the growth inhibition (at 100.0 µM) was 5%.
For `Cc1cccc(/C=N/NC(=S)N(C)CCc2ccccn2)n1`, the growth inhibition (at 1.2 µM) was 90% (active), the growth inhibition (at 3.7 µM) was 94% (active) and the growth inhibition (at 11.0 µM) was 98% (active). For the same compound, the growth inhibition (at 33.0 µM) was 99% (active) and the growth inhibition (at 100.0 µM) was 99% (active).
Compound `S=C1SCN(CCc2ccccc2)CN1CCc1ccccc1` has a growth inhibition (at 1.2 µM) of 16%, a growth inhibition (at 3.7 µM) of -1% and a growth inhibition (at 11.0 µM) of 46%. The growth inhibition (at 33.0 µM) was 45% and the growth inhibition (at 100.0 µM) was 10%.
In the case of `CCOC(=O)Nc1ccc2c(c1)Cc1ccccc1-2`, the growth inhibition (at 1.2 µM) is reported as -2%, the growth inhibition (at 3.7 µM) is reported as 5% and the growth inhibition (at 11.0 µM) is reported as 11%. The growth inhibition (at 33.0 µM) was 7% and the growth inhibition (at 100.0 µM) was 10%.
Work on `C=C(C)[C@@H]1CCc2c(O)c(O)c(=O)cc(C)c2C1` yielded a growth inhibition (at 1.2 µM) of 7%, a growth inhibition (at 3.7 µM) of 25% and a growth inhibition (at 11.0 µM) of 37%. The growth inhibition (at 33.0 µM) was 58% and the growth inhibition (at 100.0 µM) was 99% (active).
With `COc1ccc2c(c1)[nH]c1c(/C=C/c3ccccc3)nccc12` the growth inhibition (at 1.2 µM) was -34%, the growth inhibition (at 3.7 µM) was -32% and the growth inhibition (at 11.0 µM) was -18%. For the same compound, the growth inhibition (at 33.0 µM) was 41% and the growth inhibition (at 100.0 µM) was 97% (active).
For `CNc1ccc(Cc2c[nH]c3ccccc23)cc1`, the growth inhibition (at 1.2 µM) was -11%, the growth inhibition (at 3.7 µM) was -11% and the growth inhibition (at 11.0 µM) was -17%. It also gave a growth inhibition (at 33.0 µM) of -17% and a growth inhibition (at 100.0 µM) of -1%.
`COc1cc(/C=C/c2sc3ccccc3[n+]2C)ccc1N(C)C` showed a growth inhibition (at 1.2 µM) of 0%, a growth inhibition (at 3.7 µM) of -1% and a growth inhibition (at 11.0 µM) of -1%. For the same compound, the growth inhibition (at 33.0 µM) was 30% and the growth inhibition (at 100.0 µM) was 97% (active).
